Results with a measured potency or affinity are listed apart. Calls of active or inactive are those of the source.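 The calls were made as follows: active = compounds whose fitted half-maximal effective concentration for blocking dye efflux is below 100 µM; inactive = the rest.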
Biological target: Benomyl/methotrexate resistance protein (Candida albicans) (UniProt P28873)
Assay: Candida albicans Mdr1 pump blockade titration – singleplex, Cherry Pick2 set, dose response (AID 623992)
Details: S. cerevisiae AD/CaMDR1, Nile Red efflux, flow cytometry; series mostly up to 100 µM; efflux inhibition response: at the top concentration

Benomyl/methotrexate resistance protein (Candida albicans), sequence (P28873 whole entry, looked up): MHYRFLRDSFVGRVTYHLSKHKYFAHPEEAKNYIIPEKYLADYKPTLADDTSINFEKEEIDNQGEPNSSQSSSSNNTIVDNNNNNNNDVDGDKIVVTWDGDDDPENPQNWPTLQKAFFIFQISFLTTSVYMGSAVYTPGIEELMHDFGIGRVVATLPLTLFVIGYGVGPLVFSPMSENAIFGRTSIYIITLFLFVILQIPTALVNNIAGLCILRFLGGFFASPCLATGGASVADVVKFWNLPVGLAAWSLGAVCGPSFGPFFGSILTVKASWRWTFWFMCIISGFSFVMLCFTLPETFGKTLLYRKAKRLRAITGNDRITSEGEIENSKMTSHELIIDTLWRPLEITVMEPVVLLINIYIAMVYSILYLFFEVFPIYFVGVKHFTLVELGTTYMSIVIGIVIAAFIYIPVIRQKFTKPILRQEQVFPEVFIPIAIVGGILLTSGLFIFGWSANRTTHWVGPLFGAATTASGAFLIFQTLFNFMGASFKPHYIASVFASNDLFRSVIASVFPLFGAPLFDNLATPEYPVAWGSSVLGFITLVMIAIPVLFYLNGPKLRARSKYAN

Efflux inhibition response, inactive:
C[C@@]12C(=O)Nc3cc(F)c(F)cc3C(=O)N1[C@H]1c3cc(Cl)ccc3OC[C@@H]1[C@@H]2c1ccccc1 0.23%, O=C(Nc1ccccc1)C1=C[C@@H](c2ccc(Br)cc2)C[C@@H](OCCCCO)O1 -1.31%, Cc1cc(C(=O)NC2CC(C)(C)Cc3c2cnn3-c2ccc(F)cc2)no1 (stereo unspecified) -1.32%, COc1cc(OC)c2ccc(=O)oc2c1C(CCN1CCCC1)c1ccc(N(C)C)cc1 (stereo unspecified) -0.52%, COc1ccc(C2CC(c3ccccc3C(F)(F)F)=NN2c2ccc(S(N)(=O)=O)cc2)cc1 (stereo unspecified) 53.7%, CCCCNC(=O)C1CCC(CNc2nc(=S)[nH]c3ccccc23)CC1 (stereo unspecified) 1.33%, CCO[C@@H]1OC(C(=O)Nc2ccccc2)=C[C@H](c2ccccc2)[C@H]1CCCO -1.21%, NS(=O)(=O)c1ccc(N2N=C(c3ccccc3)CC2c2ccc(Br)cc2)cc1 (stereo unspecified) -2.11%, CC(C)C(=O)N1CCN(c2ccccc2NC(=O)c2ccc3c(c2)OCCO3)CC1 0.84%, COc1ccccc1C(=O)OCCc1ccccc1 -0.58%, COc1ccc(CNC(=O)C(C#N)c2nc3ccccc3nc2N2CCCC2)cc1 (stereo unspecified) -1.31%, Cc1ccc2c(c1)[C@H]1[C@H](CO2)[C@H](c2ccccc2)[C@]2(C)C(=O)Nc3cc(F)c(F)cc3C(=O)N12 -0.45%, Cc1ccc(C)c(N2CCN(C(=O)C3CCCN(c4ncnc5c4nc4n5CCCCC4)C3)CC2)c1 (stereo unspecified) -0.53%, CN1Cc2cc(C(=O)c3ccccc3O)cnc2NC1=O -1.55%, O=C(Nc1ccccc1)C1=C[C@@H](c2ccc(C(F)(F)F)cc2)C[C@@H](OCCCCO)O1 0.5%, COc1cc(OC)c2c(-c3ccccc3)cc(=O)oc2c1C(CCN1CCCC(C)C1)c1ccc(N(C)C)cc1 (stereo unspecified) -0.53%, COc1ccc(C(=O)OCCc2ccc(O)cc2)cc1 0.09%, COc1cc(OC)c2ccc(=O)oc2c1C(CCN1CCCC(C)C1)c1ccc(N(C)C)cc1 (stereo unspecified) -0.68%, Cc1cccc(C2CC(c3ccccc3)=NN2c2ccc(S(N)(=O)=O)cc2)c1 (stereo unspecified) -2.38%, COc1cccc(-c2sc3ccc(OC)cc3c2-c2ccc(OCCN3CCOCC3)cc2)c1 156%, C[C@@]12C(=O)Nc3ccc(Cl)cc3C(=O)N1[C@H]1c3cc(Cl)ccc3OC[C@@H]1[C@@H]2c1ccccc1 -0.59%, O=C(CSc1nnc(Cc2cccs2)n1Cc1ccco1)Nc1ccc(Br)cc1 -1.48%, Cc1ccc2sc(N(CCCN(C)C)C(=O)c3ccc(Br)s3)nc2c1C -2.13%, CCCCCCCCCC[N+](C)(C)CC/C=C1/c2ccccc2Sc2ccc(Cl)cc21 405%, C[C@H](CO)N1C[C@H](C)[C@@H](CN(C)S(=O)(=O)c2ccccc2)Oc2c(NC(=O)Nc3ccccc3)cccc2C1=O 51.3%, O=C(C1CCCN(c2ncnc3c2nc2n3CCCCC2)C1)N1CCN(c2cccc(Cl)c2)CC1 (stereo unspecified) -0.25%, O=C(C[n+]1cc(-c2ccc(F)cc2)n2c1CCC2)N1c2ccccc2Sc2ccccc21 -0.76%, COc1ccc(-c2c[n+](CC(=O)N3c4ccccc4Sc4ccccc43)c3n2CCC3)cc1 -2.26%, NS(=O)(=O)c1ccc(N2N=C(c3ccccc3)CC2c2ccc(F)cc2)cc1 (stereo unspecified) -0.06%, NC1=NC[C@H](Cc2ccccc2)N1CCCCC1CCCCC1 -0.87%

outcome, inactive:
COc1ccc(CNC(=O)C(C#N)c2nc3ccccc3nc2N2CCN(C)CC2)cc1 (stereo unspecified)
